Records with an inconclusive call do not appear. Calls of active or inactive are those of the source. Unless noted, the call rests on the fitted dose curve.
Key:
[1] = Nuclear factor erythroid 2-related factor 2/antioxidant responsive element (Nrf2/ARE) small molecule agonists: qHTS cell viability counter screen in human keratinocytes (AID 1919968; active means well fitted curve in the direction sought with a large enough effect in the repeat runs; an effect the other way counts as inactive or inconclusive; further: nearly all actives have a fitted effect of over 55% in size)
How it was run: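 KeratinoSens HaCaT cells, 1,500/well, preincubated 5 h, then exposed to compounds in DMSO for 23 h at 37 C/5% CO2. Viability read as CellTiter-Fluor fluorescence after 1 h, in the same wells as the ARE-luciferase read.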

[2] = Nuclear factor erythroid 2-related factor 2/antioxidant responsive element (Nrf2/ARE) small molecule agonists: luciferase reporter gene qHTS assay in human keratinocytes (AID 1919969); further: nearly all actives have a fitted effect of over 35% in size; further: potency means the concentration at half of the fitted maximal effect
[3] = biological target: Gonadotropin-releasing hormone receptor (Homo sapiens) (UniProt P30968); test: Human gonadotropin-releasing hormone receptor (GnRHR) small molecule agonists, calcium flux assay in GnRHR-HEK293 cells (AID 1920063); further: nearly all actives have a fitted effect of over 35% in size
How it was run: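 HEK293 cells stably expressing human GnRHR were dye-loaded for 1 h at 37 C. Compound was added in agonist mode and fluorescence (Ex/Em 480/540) recorded kinetically for 3 min. Fifteen concentrations, triplicates.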

[4] = biological target: KiSS-1 receptor (Homo sapiens) (UniProt Q969F8); test: Human kisspeptin (KISS1R) small molecule agonists, calcium flux assay in KISS1R-HEK293 cells (AID 1920064; active means well fitted curve in the direction sought with a large enough effect in the repeat runs; an effect the other way counts as inactive or inconclusive)
How it was run: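 HEK293 cells stably expressing human KISS1R were loaded with calcium dye for 1 h at 37 C, then given compound; fluorescence (Ex/Em 480/540) was read kinetically for 3 min. Fifteen concentrations, triplicate.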

[5] = G protein-coupled receptor (GPCR) small molecule agonists, calcium flux assay: HEK293 wild type cell line counter screen (AID 1920065)
How it was run: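 Wild-type HEK293 cells plated 18 h, loaded with calcium dye 1 h at 37 C, then compounds added in agonist mode (ATP as positive control). Kinetic fluorescence Ex/Em 480/540 recorded 3 min at 1 sec intervals; 15 concentrations, triplicate.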

[6] = p53 small molecule agonists, cell-based qHTS assay with human liver microsomes (AID 1963577);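 further: p53 response element beta-lactamase reporter cells with liver microsomes plus NADPH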
How it was run: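 In this qHTS, p53 response-element beta-lactamase cells receive test compound together with a microsome/NADPH activating system (0.5 mg/mL final each) and are incubated 16 h at 37 C before LiveBLAzer fluorescence detection.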

[7] = p53 small molecule agonists, cell-based qHTS assay with rat liver microsomes (AID 1963578)
How it was run: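 Agonist mode in p53RE-bla reporter cells, with compounds co-incubated 16 h at 37 C alongside 0.5 mg/mL rat liver microsomes and 0.5 mg/mL NADPH (final), followed by a 2 h LiveBLAzer detection step.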

[8] = p53 small molecule agonists, cell-based qHTS assay with human liver microsomes: qHTS cell viability counter screen (AID 1963579); further: nearly all actives have a fitted effect of over 45% in size
How it was run: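 Metabolically activated exposure: compounds, human liver microsomes and NADPH (0.5 mg/mL final apiece) were added to p53RE-bla cells seeded 5 h earlier, left 16 h at 37 C, and then assessed for viability by CellTiter-Glo luminescence.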

[9] = p53 small molecule agonists, cell-based qHTS assay with rat liver microsomes: qHTS cell viability counter screen (AID 1963580); further: nearly all actives have a fitted effect of over 45% in size
How it was run: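 Viability is assessed in parallel with the p53 reporter read: HCT-116 p53RE-bla cells receive compounds plus rat microsomes and NADPH (0.5 mg/mL final apiece), incubate 16 h at 37 C, and then CellTiter-Glo luminescence is recorded.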

[10] = p53 small molecule agonists, cell-based qHTS assay: qHTS cell viability counter screen (AID 1963581); further: nearly all actives have a fitted effect of over 45% in size
How it was run: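 p53RE-bla HCT-116 cells, compounds added 5 h after plating and incubated 16 h at 37 C. Cytotoxicity measured in the same wells as intracellular ATP by CellTiter-Glo luminescence after 30 min at room temperature.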

[11] = p53 small molecule agonists, cell-based qHTS assay (AID 1963582; active means well fitted activation curve with a large enough effect in the signal ratio in the repeat runs, not every such curve was filed as active; the % refers to the signal ratio)
How it was run: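 p53RE-bla reporter cells, compounds added in DMSO after 5 h plating, incubated 16 h at 37 C. Beta-lactamase read via 2 h room-temperature LiveBLAzer B/G FRET substrate, fluorescence intensity.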

[12] = biological target: 5-hydroxytryptamine receptor 2A (Homo sapiens) (UniProt P28223); test: 5-hydroxytryptamine receptor 2A (HTR2A) small molecule agonists, cell-based qHTS assay (AID 1963587); further: nearly all actives have a fitted effect of over 30% in size
How it was run: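 CHO cells stably expressing human HTR2A, plated 18 h, loaded with calcium dye 1 h at 37 C. Agonist mode: compounds added and intracellular calcium fluorescence recorded kinetically for 2 min at 1 sec intervals.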

[13] = biological target: Muscarinic acetylcholine receptor M1 (Homo sapiens) (UniProt P11229); test: Cholinergic receptor muscarinic 1 (CHRM1) small molecule agonists, cell-based qHTS assay (AID 1963589); further: nearly all actives have a fitted effect of over 35% in size
How it was run: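 CHO cells stably expressing human CHRM1 were loaded with calcium dye for 1 h at 37 C, then compound was added in agonist mode. Intracellular calcium fluorescence was followed kinetically at 1 s intervals. Fifteen concentrations were tested in three independent runs.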

[14] = cAMP Responsive Elements (CRE) small molecule agonists, cell-based qHTS assay (AID 1963590)
How it was run: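 CRE-bla HEK 293T cells, 2,000/well in DMEM with 10% dialyzed FBS and 25 mM HEPES, pre-incubated 18 h at 37 C, then exposed to compound 3 h at 37 C. Beta-lactamase reporter read with LiveBLAzer B/G FRET substrate after 2 h at room temperature.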

[15] = cAMP Responsive Elements (CRE) small molecule antagonists, cell-based qHTS assay (AID 1963591; active means well fitted inhibition curve with a large enough effect in the signal ratio in the repeat runs, not every such curve was filed as active; the % refers to the signal ratio)
How it was run: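 CRE-bla HEK293T cells plated 18 h, then given compound plus NKH477 at 0.25 uM final for 3 h at 37C. Beta-lactamase reporter read with LiveBLAzer B/G FRET substrate after 2 h at room temperature.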

[16] = biological target: Beta-2 adrenergic receptor (Homo sapiens) (UniProt P07550); test: Adrenergic beta2 receptor (ADRB2) small molecule antagonists, cell-based qHTS assay (AID 1963592); further: series mostly up to about 92 µM; nearly all actives have a fitted effect of over 50% in size
How it was run: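 Cells (CHO, stable ADRB2 overexpression) incubated 18-20hr at 37C; compounds added from DMSO; agonist mix (1nM isoproterenol, 100uM IBMX, 25uM Ro-20-1724) added; 0.5hr RT; d2-cAMP and anti-cAMP-cryptate added; 1hr RT; 665/615 nm read.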

[17] = biological target: D(2) dopamine receptor (Homo sapiens) (UniProt P14416); test: Dopamine D2 receptor (DRD2) small molecule antagonists, cell-based qHTS assay (AID 1963595; active means well fitted inhibition curve with a large enough effect in the signal ratio in the repeat runs, with a control signal flat; the % refers to the signal ratio)
How it was run: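 Human DRD2 antagonist qHTS measuring cAMP by HTRF. The cells are exposed to compound for 10 min, then to NKH477 (200 nM) and quinpirole (12 nM) for 30 min at RT, with Ro20-1724 (0.1 mM) present throughout.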

[18] = biological target: D(2) dopamine receptor (Homo sapiens) (UniProt P14416); test: Dopamine D2 receptor (DRD2) small molecule agonists, cell-based qHTS assay (AID 1963594); further: nearly all actives have a fitted effect of over 35% in size
How it was run: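 HEK293 cells stably expressing human DRD2, pre-treated with PDE inhibitor Ro20-1724 (0.1 mM final) and compound 10 min at room temperature, then stimulated with NKH477 (200nM […]) for 30 min. cAMP read by HTRF (665/620 nm).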

[19] = biological target: Muscarinic acetylcholine receptor M1 (Homo sapiens) (UniProt P11229); test: Cholinergic receptor muscarinic 1 (CHRM1) small molecule antagonists, cell-based qHTS assay (AID 1963588); further: nearly all actives have a fitted effect of over 40% in size
How it was run: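 CHRM1-CHO calcium-flux assay, antagonist mode. Cells were seeded 18 h, dye-loaded 1 h at 37 C and given compound for 5 min at RT, then acetylcholine was added at 50nM. FDSS fluorescence was read 3 min; 15 concentrations, three runs.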

[20] = biological target: 5-hydroxytryptamine receptor 2A (Homo sapiens) (UniProt P28223); test: 5-hydroxytryptamine receptor 2A (HTR2A) small molecule antagonists, cell-based qHTS assay (AID 1963586); further: nearly all actives have a fitted effect of over 45% in size
How it was run: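 Antagonist-mode intracellular calcium assay: DOI (4 nM) added after 5 min compound pre-incubation at room temperature to dye-loaded HTR2A-CHO cells. Fluorescence followed for 3 min, sampled every second.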

Measured: Potency

Sequence of 5-hydroxytryptamine receptor 2A (Homo sapiens) (P28223 whole entry, looked up): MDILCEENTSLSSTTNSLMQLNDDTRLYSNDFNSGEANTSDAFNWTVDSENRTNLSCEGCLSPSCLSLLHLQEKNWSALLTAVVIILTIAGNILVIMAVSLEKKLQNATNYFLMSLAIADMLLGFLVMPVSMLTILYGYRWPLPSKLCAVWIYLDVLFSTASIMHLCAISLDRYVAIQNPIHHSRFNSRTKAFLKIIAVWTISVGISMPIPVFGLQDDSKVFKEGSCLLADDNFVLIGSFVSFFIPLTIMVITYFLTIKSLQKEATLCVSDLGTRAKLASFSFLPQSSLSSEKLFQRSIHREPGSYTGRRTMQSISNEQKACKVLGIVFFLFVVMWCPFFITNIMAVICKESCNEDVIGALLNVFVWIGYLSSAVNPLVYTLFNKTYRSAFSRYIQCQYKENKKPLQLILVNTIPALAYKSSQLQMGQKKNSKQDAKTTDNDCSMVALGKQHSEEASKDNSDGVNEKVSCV
Sequence of Gonadotropin-releasing hormone receptor (Homo sapiens) (P30968 whole entry, looked up): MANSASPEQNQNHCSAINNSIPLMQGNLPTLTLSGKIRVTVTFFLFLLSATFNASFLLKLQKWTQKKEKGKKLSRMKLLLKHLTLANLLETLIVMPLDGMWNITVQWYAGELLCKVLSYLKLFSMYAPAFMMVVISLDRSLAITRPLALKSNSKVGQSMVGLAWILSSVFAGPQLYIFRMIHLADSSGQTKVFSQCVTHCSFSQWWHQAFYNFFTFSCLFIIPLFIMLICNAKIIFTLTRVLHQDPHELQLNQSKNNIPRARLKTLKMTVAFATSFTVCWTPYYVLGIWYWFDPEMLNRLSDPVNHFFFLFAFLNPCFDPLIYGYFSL
Sequence of KiSS-1 receptor (Homo sapiens) (Q969F8 whole entry, looked up): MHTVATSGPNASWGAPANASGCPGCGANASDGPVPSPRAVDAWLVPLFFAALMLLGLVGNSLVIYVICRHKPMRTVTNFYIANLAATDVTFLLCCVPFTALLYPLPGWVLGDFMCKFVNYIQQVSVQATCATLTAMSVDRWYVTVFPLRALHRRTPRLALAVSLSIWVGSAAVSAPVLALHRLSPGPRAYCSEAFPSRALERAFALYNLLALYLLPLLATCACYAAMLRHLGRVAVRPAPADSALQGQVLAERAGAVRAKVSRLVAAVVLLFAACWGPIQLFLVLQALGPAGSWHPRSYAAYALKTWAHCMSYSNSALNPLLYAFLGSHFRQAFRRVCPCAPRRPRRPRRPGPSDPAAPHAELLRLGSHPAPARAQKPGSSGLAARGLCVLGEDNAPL
Sequence of Muscarinic acetylcholine receptor M1 (Homo sapiens) (P11229 whole entry, looked up): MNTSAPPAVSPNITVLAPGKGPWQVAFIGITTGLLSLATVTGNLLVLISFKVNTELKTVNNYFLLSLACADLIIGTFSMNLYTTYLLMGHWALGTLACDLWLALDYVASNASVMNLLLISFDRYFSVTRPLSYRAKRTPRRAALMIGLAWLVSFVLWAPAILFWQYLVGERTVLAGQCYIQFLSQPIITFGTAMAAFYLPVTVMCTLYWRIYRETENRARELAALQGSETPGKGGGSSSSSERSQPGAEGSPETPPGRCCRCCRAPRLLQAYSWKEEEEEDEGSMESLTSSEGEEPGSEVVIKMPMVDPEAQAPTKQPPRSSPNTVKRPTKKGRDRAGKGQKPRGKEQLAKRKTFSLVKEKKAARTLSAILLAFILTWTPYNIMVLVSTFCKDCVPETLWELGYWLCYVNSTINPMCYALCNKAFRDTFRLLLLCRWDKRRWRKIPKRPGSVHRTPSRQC
Sequence of D(2) dopamine receptor (Homo sapiens) (P14416 whole entry, looked up): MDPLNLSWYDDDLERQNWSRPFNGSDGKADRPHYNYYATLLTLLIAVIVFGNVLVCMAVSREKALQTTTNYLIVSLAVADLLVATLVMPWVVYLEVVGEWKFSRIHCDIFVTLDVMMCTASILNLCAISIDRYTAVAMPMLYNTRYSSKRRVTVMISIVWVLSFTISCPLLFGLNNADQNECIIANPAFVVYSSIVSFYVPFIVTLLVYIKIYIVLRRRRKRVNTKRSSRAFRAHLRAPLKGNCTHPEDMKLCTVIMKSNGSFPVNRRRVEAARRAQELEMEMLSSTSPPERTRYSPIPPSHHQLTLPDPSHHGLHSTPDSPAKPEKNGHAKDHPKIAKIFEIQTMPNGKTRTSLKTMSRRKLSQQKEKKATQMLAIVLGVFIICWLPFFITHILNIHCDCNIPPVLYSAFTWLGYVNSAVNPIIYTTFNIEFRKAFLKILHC
Sequence of Beta-2 adrenergic receptor (Homo sapiens) (P07550 whole entry, looked up): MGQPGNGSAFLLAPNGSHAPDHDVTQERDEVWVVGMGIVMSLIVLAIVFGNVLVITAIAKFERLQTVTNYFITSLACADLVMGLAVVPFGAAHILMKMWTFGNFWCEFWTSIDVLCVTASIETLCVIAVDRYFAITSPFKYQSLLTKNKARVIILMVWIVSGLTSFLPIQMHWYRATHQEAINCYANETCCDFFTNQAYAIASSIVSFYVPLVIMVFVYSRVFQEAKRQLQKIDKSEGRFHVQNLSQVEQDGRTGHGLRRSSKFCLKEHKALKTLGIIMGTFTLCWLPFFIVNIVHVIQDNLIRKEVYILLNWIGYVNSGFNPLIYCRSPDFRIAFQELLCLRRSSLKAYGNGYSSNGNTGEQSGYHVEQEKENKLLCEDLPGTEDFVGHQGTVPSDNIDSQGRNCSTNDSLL

ClCCCN1CCN(c2cccc(Cl)c2)CC1
not listed: [18] | [19] | [20]
inactive: all other assays above

CC(O)(CS(=O)(=O)c1ccc(F)cc1)C(=O)Nc1ccc(C#N)c(C(F)(F)F)c1 (stereo unspecified)
not listed: [12] | [13] | [14] | [15] | [17] | [19] | [20]
inactive: all other assays above

ClC(Cl)=C(Cl)Cl
not listed: [15] | [16] | [20]
inactive: all other assays above

CC(=O)Nc1cc([As](=O)(O)O)ccc1O
not listed: [12] | [18] | [20]
inactive: all other assays above

O=c1oc2ccccc2c(O)c1C1CCCc2ccccc21 (stereo unspecified)
not listed: [16] | [19] | [20]
inactive: all other assays above

CO/C=C(/C(=O)OC)c1ccccc1COc1cccc(C(F)(F)F)n1
not listed: [11] | [15] | [16]
inactive: all other assays above

O=[N+]([O-])c1ccc(CCl)cc1
active: [2] 60.1 µM
not listed: [12] | [13] | [14] | [20]
inactive: all other assays above

Cn1c(CCCC(=O)O)nc2cc(N(CCCl)CCCl)ccc21
not listed: [12] | [15] | [20]
inactive: all other assays above

From PubChem BioAssay (Tox21)
